According to PubChem BioAssay (NCATS):
Inconclusive results are not listed. Active and inactive are the calls of the source. Unless noted, calls follow the shape of the dose curve; as a rule, active = well fitted inhibition curve with a large enough effect; inconclusive = small, poorly fitted or top-dose-only effect; inactive = no such curve, though single readings can be large or run the other way.

experiment: qHTS profiling of the MIPE4 collection as inhibitors of Plasmodium falciparum (3D7) proliferation (AID 743344; call rule not given here;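 also: scaled between DMSO vehicle wells and 0.29 µM artemisinin as full inhibition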); settings: P. falciparum 3D7 in erythrocytes, SYBR Green DNA fluorescence, 72 h; at 9.64 µM (top of the series) unless noted
Summary of the method: (§1)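 Parasite DNA was quantified by SYBR Green I fluorescence (ex 485, em 535 nm) after overnight lysis in saponin/Triton buffer at room temperature. Cultures at 0.3% parasitemia and 2.5% hematocrit were first exposed to compound for 72 h at 37 C; signals were normalised to artemisinin (0.29 uM) and vehicle wells.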

Row | SMILES | parasite growth, % of DMSO control
1 | COc1ccc(NS(=O)(=O)c2ccc(N)cc2)nn1 | 103%
2 | CCCCCCCCCCOc1cc2c(=O)c(C(=O)OCC)c[nH]c2cc1OCC | 7.74% [at 28.5 µM]
3 | Nc1ccc(S(=O)(=O)c2ccc(N)cc2)cc1 | 91.3%

experiment: qHTS profiling of the MIPE4 collection as inhibitors of Plasmodium falciparum (DD2) proliferation (AID 743345; call rule not given here); settings: P. falciparum Dd2 in erythrocytes, SYBR Green DNA, 72 h; at 9.64 µM (top of the series) unless noted
Summary of the method: as §1

Row | SMILES | parasite growth remaining, % of DMSO control (lower = more inhibition)
4 | COc1ccc(NS(=O)(=O)c2ccc(N)cc2)nn1 | 101%
5 | CCCCCCCCCCOc1cc2c(=O)c(C(=O)OCC)c[nH]c2cc1OCC | 7.98% [at 28.5 µM]
6 | Nc1ccc(S(=O)(=O)c2ccc(N)cc2)cc1 | 103%

experiment: qHTS profiling of the MIPE4 collection as inhibitors of Plasmodium falciparum (DD2) proliferation (Rep 2) (AID 743346; call rule not given here); settings: P. falciparum Dd2 in erythrocytes, SYBR Green DNA, 72 h; at 9.64 µM (top of the series) unless noted
Summary of the method: as §1

Row | SMILES | parasite growth, % of control (lower = inhibition)
7 | COc1ccc(NS(=O)(=O)c2ccc(N)cc2)nn1 | 141%
8 | CCCCCCCCCCOc1cc2c(=O)c(C(=O)OCC)c[nH]c2cc1OCC | 14.5% [at 28.5 µM]
9 | Nc1ccc(S(=O)(=O)c2ccc(N)cc2)cc1 | 101%

experiment: qHTS profiling of the MIPE4 collection as inhibitors of Plasmodium falciparum (HB3) proliferation (AID 743347; call rule not given here;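 also: plate controls were DMSO vehicle wells for no effect and artemisinin wells for full effect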); settings: P. falciparum HB3 in erythrocytes, SYBR Green DNA, 72 h; at 9.64 µM (top of the series) unless noted
Summary of the method: as §1

Row | SMILES | growth, % of control
10 | COc1ccc(NS(=O)(=O)c2ccc(N)cc2)nn1 | 62.1%
11 | CCCCCCCCCCOc1cc2c(=O)c(C(=O)OCC)c[nH]c2cc1OCC | 3.33% [at 28.5 µM]
12 | Nc1ccc(S(=O)(=O)c2ccc(N)cc2)cc1 | 100%

experiment: qHTS assay for measurement of the activity of small molecule inhibitors on Zika virus induced Caspase-3 activity in human iPSC derived neural progenitor cells (hNPCs) (AID 1224857); settings: hNPCs ZIKV-induced caspase-3/7, Caspase-Glo luminescence, 6 h; series mostly up to 45.7 µM; also: % of control where 0% means no effect; nearly all actives have a fitted effect of over 65% in size
Summary of the method: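 Caspase-3/7 induction by a 6-hour ZIKV infection was quantified with a luminescent Caspase-Glo 3/7 reagent incubated 30 minutes at room temperature. Compounds were preincubated with hNPCs for 1 hour; inhibition was calculated against uninfected and infected control wells.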

Row | SMILES | outcome | activity change, negative = inhibition
13 | C1CCN2C[C@@H]3C[C@@H](CN4CCCC[C@@H]34)[C@H]2C1 | inactive | –
14 | C[C@@H](c1ncncc1F)C(O)(Cn1cncn1)c1ccc(F)cc1F (some centres not stated) | inactive | –
15 | CC(=O)N[C@@H](CC(C)C)C(=O)O | inactive | –
16 | O=c1[nH]cnc2nc[nH]c12 | inactive | –
17 | CCOC(=O)OC(C)OC(=O)[C@@H]1N2C(=O)[C@@H](NC(=O)[C@H](N)c3ccccc3)[C@H]2SC1(C)C (some centres not stated) | inactive | –
18 | C=CCNC(N)=S | inactive | –
19 | CCCCCOC(=O)Nc1nc(=O)n([C@@H]2O[C@H](C)[C@@H](O)[C@H]2O)cc1F | inactive | –
20 | COc1cc(O)cc(O)c1 | inactive | –
21 | Cc1cc(-n2nc3ccc(Cl)cc3n2)c(O)c(C(C)(C)C)c1 | inactive | –
22 | NC(=O)CC[C@@H](N)C(=O)O | inactive | –
23 | CCc1cccc(CC)c1NC(=O)CN(CC(=O)O)CC(=O)O | inactive | –
24 | Cc1ccsc1/C=C/C1=NCCCN1C | inactive | –
25 | COc1ccc(NS(=O)(=O)c2ccc(N)cc2)nn1 | inactive | –
26 | CCc1nnc(NS(=O)(=O)c2ccc(N)cc2)s1 | inactive | –
27 | O=C1c2ccccc2S(=O)(=O)N1CCCCN1CCN(c2ncccn2)CC1 | inactive | –
28 | CCCC(O)C(CC)CO (configuration not stated) | inactive | –
29 | CCN(CC)S(=O)(=O)c1ccc(C(=O)O)cc1 | inactive | –
30 | Cc1c(I)c(=O)n(-c2ccccc2)n1C | inactive | –
31 | CCN(CC)CC1CCCCN1CC(=O)N1c2ccccc2C(=O)Nc2cccnc21 (configuration not stated) | inactive | –

Row | SMILES | outcome | activity change, negative = inhibition
32 | CCCCCC(C)N (configuration not stated) | inactive | –
33 | NNC(=O)CP(=O)(c1ccccc1)c1ccccc1 | inactive | –
34 | CCCCCCCCCCOc1cc2c(=O)c(C(=O)OCC)c[nH]c2cc1OCC | – | 9.1% [at 4.53 µM] (inactive)
35 | CN/C(=C\[N+](=O)[O-])NCCSCc1csc(CN(C)C)n1 | inactive | –
36 | Nc1ccc(S(=O)(=O)c2ccc(N)cc2)cc1 | inactive | –
37 | O=C(CCBr)N1CCN(C(=O)CCBr)CC1 | inactive | –
38 | O=C(O)c1ccccc1C(=O)Nc1ccc(S(=O)(=O)Nc2nccs2)cc1 | inactive | –
39 | O=C(O)COC(=O)Cc1ccccc1Nc1c(Cl)cccc1Cl | inactive | –
40 | CNCc1ccccc1 | inactive | –
41 | COC(=O)c1ccc(O)cc1 | inactive | –
42 | CC(=O)Oc1cccc(C)c1 | inactive | –
43 | CCOc1ccc(C(=O)OCCN(CC)CC)cc1 | inactive | –
44 | O=C(O)[C@@H]1[C@H]2C[C@H]3c4[nH]c5ccccc5c4CCN3C[C@@H]2CC[C@@H]1O | inactive | –
45 | CCOc1ccccc1O[C@H](c1ccccc1)[C@H]1CNCCO1 | inactive | –
46 | NS(=O)(=O)c1cc(-c2nn[nH]n2)c(NCc2cccs2)cc1Cl | inactive | –
47 | CC(=O)Oc1cccc(O)c1 | inactive | –
48 | O=C(O)C(S)C(S)C(=O)O (configuration not stated) | inactive | –
49 | NS(=O)(=O)c1cc(C2(O)NC(=O)c3ccccc32)ccc1Cl (configuration not stated) | inactive | –
50 | O=c1[nH]c(=O)n([C@H]2C[C@H](O)[C@@H](CO)O2)cc1I | inactive | –

experiment: qHTS assay for measurement of the activity of small molecule inhibitors on Zika virus induced Caspase-3 activity in human astrocytoma cells (AID 1224859); settings: SNB-19 ZIKV-induced caspase-3/7, luminescence, 6 h; series mostly up to 45.7 µM;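 also: plate controls were ZIKV-infected untreated cells for no effect and uninfected cells for full effect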
Summary of the method: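 In SNB-19 cells plated at 250 cells/well and grown 16-20 h, compounds were applied 1 h before ZIKV (2 FFU/cell). Six hours later caspase-3/7 luminescence was recorded.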

Row | SMILES | outcome | activity change, negative = inhibition
51 | C1CCN2C[C@@H]3C[C@@H](CN4CCCC[C@@H]34)[C@H]2C1 | inactive | –
52 | C[C@@H](c1ncncc1F)C(O)(Cn1cncn1)c1ccc(F)cc1F (some centres not stated) | inactive | –
53 | CC(=O)N[C@@H](CC(C)C)C(=O)O | inactive | –
54 | O=c1[nH]cnc2nc[nH]c12 | inactive | –
55 | CCOC(=O)OC(C)OC(=O)[C@@H]1N2C(=O)[C@@H](NC(=O)[C@H](N)c3ccccc3)[C@H]2SC1(C)C (some centres not stated) | inactive | –
56 | C=CCNC(N)=S | inactive | –
57 | CCCCCOC(=O)Nc1nc(=O)n([C@@H]2O[C@H](C)[C@@H](O)[C@H]2O)cc1F | inactive | –
58 | COc1cc(O)cc(O)c1 | inactive | –
59 | Cc1cc(-n2nc3ccc(Cl)cc3n2)c(O)c(C(C)(C)C)c1 | inactive | –
60 | NC(=O)CC[C@@H](N)C(=O)O | inactive | –
61 | CCc1cccc(CC)c1NC(=O)CN(CC(=O)O)CC(=O)O | inactive | –
62 | Cc1ccsc1/C=C/C1=NCCCN1C | inactive | –
63 | COc1ccc(NS(=O)(=O)c2ccc(N)cc2)nn1 | inactive | –
64 | CCc1nnc(NS(=O)(=O)c2ccc(N)cc2)s1 | inactive | –
65 | O=C1c2ccccc2S(=O)(=O)N1CCCCN1CCN(c2ncccn2)CC1 | inactive | –
66 | CCCC(O)C(CC)CO (configuration not stated) | inactive | –
67 | CCN(CC)S(=O)(=O)c1ccc(C(=O)O)cc1 | inactive | –
68 | Cc1c(I)c(=O)n(-c2ccccc2)n1C | inactive | –
69 | CCN(CC)CC1CCCCN1CC(=O)N1c2ccccc2C(=O)Nc2cccnc21 (configuration not stated) | inactive | –

Row | SMILES | outcome | activity change, negative = inhibition
70 | CCCCCC(C)N (configuration not stated) | inactive | –
71 | NNC(=O)CP(=O)(c1ccccc1)c1ccccc1 | inactive | –
72 | CCCCCCCCCCOc1cc2c(=O)c(C(=O)OCC)c[nH]c2cc1OCC | – | -3.7% [at 4.53 µM] (inactive)
73 | CN/C(=C\[N+](=O)[O-])NCCSCc1csc(CN(C)C)n1 | inactive | –
74 | Nc1ccc(S(=O)(=O)c2ccc(N)cc2)cc1 | inactive | –
75 | O=C(CCBr)N1CCN(C(=O)CCBr)CC1 | inactive | –
76 | O=C(O)c1ccccc1C(=O)Nc1ccc(S(=O)(=O)Nc2nccs2)cc1 | inactive | –
77 | O=C(O)COC(=O)Cc1ccccc1Nc1c(Cl)cccc1Cl | inactive | –
78 | CNCc1ccccc1 | inactive | –
79 | COC(=O)c1ccc(O)cc1 | inactive | –
80 | CC(=O)Oc1cccc(C)c1 | inactive | –
81 | O=C(O)[C@@H]1[C@H]2C[C@H]3c4[nH]c5ccccc5c4CCN3C[C@@H]2CC[C@@H]1O | inactive | –
82 | CCOc1ccccc1O[C@H](c1ccccc1)[C@H]1CNCCO1 | inactive | –
83 | NS(=O)(=O)c1cc(-c2nn[nH]n2)c(NCc2cccs2)cc1Cl | inactive | –
84 | CC(=O)Oc1cccc(O)c1 | inactive | –
85 | O=C(O)C(S)C(S)C(=O)O (configuration not stated) | inactive | –
86 | NS(=O)(=O)c1cc(C2(O)NC(=O)c3ccccc32)ccc1Cl (configuration not stated) | inactive | –
87 | O=c1[nH]c(=O)n([C@H]2C[C@H](O)[C@@H](CO)O2)cc1I | inactive | –
